# tim10-1 inh: tim10-1 yeast growth inhibition; S. cerevisiae tim10-1 ts strain growth, BacTiter-Glo, 24 h; 330,000 tested, 2.2% active; AID 463190; inhibition, % at 20 µM;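 active = inhibition of at least 40%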;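 also: mutant grown at 25 °C; 0% = DMSO wells with yeast and 100% = wells holding no yeast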
# SKKanGAS inh: blocks kanamycin growth of S. pyogenes SKKanGAS strain | inhibition, % at 7.5 µM | BacTiter-Glo, 6 h | 300,000 tested, 1.3% active | AID 1662;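 active = mean replicate score, as percent of positive control median, at least 50; inconclusive = mean below 50 but one replicate at or above 50; inactive = mean and every replicate below 50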;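 also: strain carries kanamycin resistance gene driven by streptokinase promoter and grows in 40 µg/ml kanamycin; loss of luminescence reflects streptokinase promoter inhibition or plain growth inhibition; 0% = median of DMSO wells and 100% = positive control at its reference dose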
# PfHsp90 set2: inhibits growth of yeast expressing Plasmodium falciparum Hsp90. S. cerevisiae expressing PfHsp90, BacTiter-Glo ATP, 48 h; yeast lacking PDR1 and PDR3 efflux regulators. inhibition, % at 9.4 µM. 310,000 tested, 0.32% active;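 active = every replicate shows inhibition above about 80%, whatever the replicate mean, limit read from the data; inconclusive = mean inhibition reaches the set limit but some replicate falls short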;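 also: 0% = DMSO neutral controls and 100% = 20 µM radicicol positive controls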
# Calb FLC: C. albicans growth modulation with fluconazole; C. albicans CaCi-2 (fluconazole-resistant clinical isolate) + fluconazole, Alamar Blue growth, 48 h; 300,000 tested, 0.57% active; growth inhibition, % (test concentration not listed);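 active = growth inhibition above about 58% in most replicates, limit read from the data, passing the limit was not always enough; inconclusive = exactly half the replicates above a set limit; inactive = most replicates below a set limit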;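 also: all wells also contain fluconazole at 8 µg/ml as a sub-toxic cotreatment; 0% = median of DMSO wells and 100% = median of geldanamycin control wells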
# tim23-1 inh: tim23-1 yeast growth inhibition | S. cerevisiae tim23-1 growth, BacTiter-Glo luminescence, 24 h | inhibition, % at 20 µM | 330,000 tested, 1.3% active | AID 463212;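 active = growth inhibition of the mutant yeast at or above 50%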;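 also: temperature-sensitive mutant grown at 25 °C; plate controls were DMSO-treated mutant yeast for no effect and medium wells lacking yeast for full effect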
# TIM10 inh: inhibits growth of TIM10 yeast strain | 330,000 tested, 1.4% active | inhibition, % at 10 µM | S. cerevisiae TIM10 strain growth, BacTiter-Glo luminescence, 24 h;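 active = inhibition of 40% or more at the single tested concentration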;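 also: wild-type TIM10 isogenic control strain grown at permissive 25 °C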
# * = called active by the depositor; u = inconclusive; x = no result shown; + = active, no number. Rows were chosen to be rich in hits. Some 4.7% of all compounds tested hit in one or more screens of this group.
SMILES,tim10-1 inh,SKKanGAS inh,PfHsp90 set2,Calb FLC,tim23-1 inh,TIM10 inh
CCCCCCCn1c2c(c(=N)c3ccccc31)CCC2,8,2,-2,81*,4,14
O=C(O)C/C(=C\c1cccc(NC(=O)c2ccccc2Cl)c1)c1nc2ccccc2s1,1,10,-58,8,-1,-14
COc1ccc(C(=O)/C=C/c2ccc(N(C)C)cc2)c(OC)c1,-55,-9,-3,-20,-10,-2
CCOC(=O)c1ccc(N2C(=O)CC(N3CCC(O)(c4ccc(Br)cc4)CC3)C2=O)cc1 (stereo unspecified),15,0,96*,-15,10,14
COCC(C)n1c(SC(C)C(=O)NC2CCCCC2C)nc2ccccc2c1=O (stereo unspecified),11,2,-1,4,24,17
COc1ccccc1S(=O)(=O)NCc1ccc(C(=O)NC2CCC(O)CC2)cc1 (stereo unspecified),-8,x,-4,x,-2,-1
COc1ccccc1-n1cc(-c2ccccc2)[nH]c1=S,11,-3,-11,5,46,31
CCOC(=O)c1c(C)[nH]c(C)c1C(=O)COC(=O)Cc1ccc(OC)c(OC)c1,3,x,2,x,3,-7
Cn1c(SCc2ccc(C#N)cc2)nnc1-c1ccncc1,-14,-4,13,3,-10,-12
COc1cnc(-c2ccccn2)nc1Oc1c(C)cccc1C,20,57*,-19,52,29,28
NC(=O)c1ccc(NC(=O)COC(=O)c2c3c(nc4ccccc24)/C(=C\c2cccs2)CCC3)cc1,28,91*,x,57,25,11
OCCN1CCN(Cc2cc(Cl)c3cccnc3c2O)CC1,33,-8,1,103*,-4,16
COCCNC(=S)Nc1cc(OC)c(OC)cc1C#N,x,0,-174,3,x,x
COc1ccc(OC)c(/C=C/c2ccc3cccc(O)c3n2)c1,35,90*,-13,-7,33,1
CCOC(=O)c1c(NC(=O)c2cccs2)sc(CC)c1-c1cccs1,18,60*,20,-9,20,12
CC[n+]1c(C=C2C=C(C)OC(C)=C2)sc2ccccc21,-3,5,-9,108*,-29,-3
CCOc1ccccc1NC(=O)CCS(=O)(=O)c1ccc2c(c1)CCN2C(C)=O,23,-3,-4,3,15,13
Cc1[nH]c2ccccc2c1/C=N/NC(=O)C1CC1(c1ccccc1)c1ccccc1 (stereo unspecified),5,55*,9,-9,13,16
O=P(c1ccccc1)(c1ccccc1)c1nc(-c2ccccc2)oc1NCc1ccccc1,19,41,11,11,32,25
CC(C)C[C@H](NC(=O)c1[nH]cnc1C(=O)N[C@H](C)c1ccccc1)C(=O)OC(C)(C)C,26,57*,x,14,28,27
Brc1ccc(N/N=C(/N=Nc2nn[nH]n2)c2ccccc2)cc1,7,35,14,124*,28,-31
COc1cc(/C=N/NC(=O)c2cc(-c3cccn3C)n[nH]2)cc(OC)c1OC,3,63*,x,-16,9,-9
COc1ccc2c(c1)[C@H]1[C@H](CO2)[C@H](c2ccccc2)[C@]2(C)C(=O)Nc3ccc(Cl)cc3C(=O)N12,x,x,137*,x,x,x
COc1ccc(NC(=O)COc2ccc3c(C)cc(=O)oc3c2)cc1S(=O)(=O)N1CCCCC1,10,23,x,7,3,-5
CC1CC1C(=O)OCC(=O)NNC(=O)c1ccc([N+](=O)[O-])cc1 (stereo unspecified),0,x,-4,x,13,15
SMILES,tim10-1 inh,SKKanGAS inh,PfHsp90 set2,Calb FLC,tim23-1 inh,TIM10 inh
N#C/C(=C\c1ccc(O)c(Br)c1)C(=O)N1CCCCC1,15,-4,2,-5,23,2
C[C@@]12C(=O)Nc3ccc(Cl)cc3C(=O)N1[C@H]1c3cc(Cl)ccc3OC[C@@H]1[C@@H]2c1ccccc1,20,x,-37,x,34,22
CCCOc1ccc(/C=C2/C(=O)ON=C2C)cc1OCC,5,0,3,-2,36,2
Cc1ccc(C(=O)NC(=S)NNC(=O)COc2ccccc2C)cc1,7,118*,x,-28,-10,-6
CCOC(=O)c1c(N)sc(C(O)(C(F)(F)F)C(F)(F)F)c1-c1ccc(Cl)cc1,20,76*,64,22,37,19
O=C(C[n+]1cc(-c2ccc(Cl)cc2)n2c1CCC2)N1c2ccccc2Sc2ccccc21,-1,-23,7,107*,-11,-10
CN(C)S(=O)(=O)c1cccc(NC(=O)/C=C/c2ccc(S(=O)(=O)N3CCOCC3)cc2)c1,2,x,-7,x,5,3
CCC(Oc1ccccc1)C(=O)Nc1ccccc1N1CCCCC1 (stereo unspecified),-6,61*,36,6,20,-23
CSc1nc(Cl)c(C#N)c(-c2ccc(C)cc2)n1,-8,11,-31,81*,-10,-1

# Screens: PubChem BioAssay, several laboratories
